From PubChem BioAssay AID624491 (Broad Institute, 2012)
Among all 1,800 compounds or so, about 1,400 (78%) were called active. Not shown: some 2% with an inconclusive outcome.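 Rule for the calls: active = fitted curve crossing a set activation limit at or below the highest valid dose tested; inconclusive = flat fit at 30 to 70% activation, or poor fit; inactive = the rest, including signal decreases.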 The set was probably picked from earlier hits. The list is a sample of the results. Potency and affinity values are given separately.

Test: N-linked glycosylation inhibitors, luciferase reporter, dose response, D54 ERlucT cells, luminescence, cherry-picks (AID 624491);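 note: signal gain reflects blocked N-linked glycosylation of a luciferase reporter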
Settings: 24 h, 100% = twice neutral-control luminescence; series mostly up to 19.5 µM

Activation (NLG inhibition), inactive:
O=c1cc(N=Nc2ccc(Cl)cc2)[nH]c(=O)[nH]1
CCCCCCCCn1c2c(c(=N)c3c1CCC3)CCCC2
O=C(N/N=C\c1ccc([N+](=O)[O-])o1)c1cncc(Br)c1
CCOC(=O)c1ccc(-c2ccc(/C=N/NC(=O)CN(c3cccc(C)c3)S(C)(=O)=O)o2)cc1
COc1cc2c(cc1OC)C(C)N(C(=O)Nc1ccccc1)CC2 (stereo not given)
CC1c2cc3c(cc2CCN1C(=O)c1ccc(Br)cc1)OCCCO3 (stereo not given)
Nc1nonc1-c1nc2ccccc2n1Cc1ccccc1
Nc1nonc1-c1nc2ccccc2n1CC(=O)N/N=C\c1ccc(-c2ccc(Cl)cc2)o1
CCOc1cccc2sc(Nc3nc4ccc(NC(C)=O)cc4s3)nc12
Oc1ccc(NCc2ccccc2OCc2ccccc2)cc1
CCc1cccc(CC)c1NC(=O)CN1C2CCCC1CC(NC(=O)Nc1cccc(OC)c1)C2 (stereo not given)
Cc1cc(NCCCN(C)C)n2c(nc3ccccc32)c1C#N
CC1Cc2ccccc2N1C(=O)CSc1nn2c(=O)c(C(C)(C)C)nnc2s1 (stereo not given)
COc1ccc(OC)c(N(CC(=O)Nc2cccnc2)S(=O)(=O)c2ccc(C)cc2)c1
COCC(=O)OC/C(O)=C(\C#N)c1nc2ccccc2[nH]1
CC(C)Oc1ccc(C(=O)Nc2ccc3c(c2)n(C)c(=O)n3C)cc1
O=C(NC1CCCC(C(F)(F)F)C1)c1ccc([N+](=O)[O-])o1 (stereo not given)
O=C(Nc1cccc2ccccc12)c1ccc([N+](=O)[O-])o1
O=C(Nc1ccc(N2CCCC2)c(Cl)c1)c1ccc([N+](=O)[O-])o1
O=C(Nc1nc2ccccc2s1)c1ccc([N+](=O)[O-])o1
CCn1cc([N+](=O)[O-])c(C(=O)Nc2nc(-c3ccc(C)c(C)c3)c(C)s2)n1
O=C(NC(=S)Nc1cccc(S(=O)(=O)NC2=NCCC2)c1)c1cc(-c2ccco2)nc2ccccc12
COc1ccc(/C=C2\COc3ccccc3C2=O)cc1OC
C[C@H](CO)N1C[C@H](C)[C@@H](CN(C)Cc2ccccc2)Oc2ccc(NC(=O)CCCCCC(=O)Nc3ccccc3N)cc2C1=O
O=C(NC1CCCCC1)C(c1cccnc1)N(C(=O)CCl)c1cccc(Cl)c1 (stereo not given)
COc1ccc(N(C(=O)CCl)C(C(=O)NC2CCCCC2)c2cccnc2)cc1 (stereo not given)
CC(=O)Cn1ncc(Br)c(Br)c1=O
CCN1/C(=C/c2sc(-c3ccccc3C)c[n+]2C)Sc2ccccc21
CCOC(=O)c1c(NC(=O)CCl)sc(C(=O)N(CC)CC)c1C
COc1ccc(C(=O)/C=C/Sc2nc3ccccc3o2)cc1
CCOc1ccc(N(C)S(=O)(=O)c2ccc(-c3cc(C)no3)s2)cc1
Cc1cccc(N(C)S(=O)(=O)c2ccc(-c3cc(C)no3)s2)c1
O=C1c2ccccc2-c2n[nH]c(=O)c3ccc(N4CCCCC4)c1c23
CCn1ncc(C2=NOC(C(=O)NCc3ccc(Cl)cc3)C2)c1C (stereo not given)
COc1cc(C2=NOC(C(=O)NCc3ccc(F)cc3)C2)cc(OC)c1OC (stereo not given)
O=C(NCc1ccc(OC(F)(F)F)cc1)C1CC(c2ccc(C(F)(F)F)cc2)=NO1 (stereo not given)
COc1cccc(S(=O)(=O)Nc2ccc3c(c2)[C@@H]2C[C@@H](CC(=O)NCc4ccc(Cl)cc4)O[C@@H](CO)[C@@H]2O3)c1
COc1cc(-c2cc(-c3ccc(O)cc3)nc(N)c2C#N)ccc1O
COc1ccccc1-c1cc(NC=O)c2ncc(-c3cccc(C(C)=O)c3)n2c1
COC(=O)c1cccc(NS(=O)(=O)c2ccc(OC)cc2)c1C
O=C(CC1Sc2ccccc2NC1=O)NNc1cccc(Cl)c1Cl (stereo not given)
Cc1c(O)cc2c(c1O)C(=O)CC(c1ccccc1)O2 (stereo not given)
CCc1nc(SCC(=O)c2ccc3c(c2)OCCO3)c2ccccc2n1
Cc1ccc(C(C)C)c(OCc2nnc(SCC(=O)Nc3ncc(C)s3)n2C)c1
COc1ccc(/C=C2\N=C(c3ccccc3Cl)NC2=O)cc1
CCc1ccc(OCC(=O)Nc2ccncc2)c(Br)c1
O=C(/C=C/c1cccnc1)c1ccc([N+](=O)[O-])cc1
NC1=NC(c2ccc(Cl)cc2)C(C(=O)c2ccccc2)N1 (stereo not given)
COc1ccc(S(=O)(=O)Nc2cccc3ccc(O)cc23)cc1
O=C(CCN1C(=O)/C(=C\c2ccccc2)SC1=S)N1CCCCC1
Cc1ccc(CNC(=O)Cc2ccc(-n3c(=O)[nH]c4ccsc4c3=O)cc2)cc1
CCOc1ccc(-n2c(C)cc(C(=O)CCl)c2C)cc1
COC(=O)c1c(NC(=O)CN2C(=O)NC3(CCC(C)CC3)C2=O)sc2c1CCC2 (stereo not given)
COC(=O)CNC(c1ccccc1Cl)c1cc(Br)ccc1NC(=O)CCN1CCOCC1 (stereo not given)
COc1ccc(CC(=O)Nc2ccc(-c3ccc4nnc(C)n4n3)cc2)cc1OC
N#CCC(CNc1ncc(C(F)(F)F)cc1Cl)OC(=O)c1ccc(Cl)cc1Cl (stereo not given)
Cc1cccn2c(=O)c3cc(C(=O)N4CCCCC4)sc3nc12
COc1ccc(-c2oc3cc(O)c(OC)c(O)c3c(=O)c2OC)cc1
Cc1cccc(N2C(=O)CC(N3CCN(C(=O)c4ccccc4)CC3)C2=O)c1 (stereo not given)
CC1=C(n2ccnc2)CCC1=O
O=C1CCCC2=C1C(c1ccc(Cl)cc1)n1c(s/c(=C\c3ccc4ccncc4c3)c1=O)=N2 (stereo not given)
O=c1cc(N2CCN(c3ccccc3Cl)CC2)[nH]c(=O)n1Cc1ccc(F)cc1
Nc1c(N(CCC2=CCCCC2)C(=O)COc2ccc(F)cc2)c(=O)[nH]c(=O)n1Cc1ccccc1
O=C(N/N=C/c1ccc2c(c1)OCO2)c1cccc2ccccc12
CC(C)(C)c1ccc(C(=O)NNC(=O)c2cccc(Br)c2)cc1
COc1cccc(/C=N/NC(=O)c2[nH]nc3c2CCc2ccccc2-3)c1
COc1ccc(/C=C/C(=O)c2ccc3c4c(cccc24)CC3)cc1OC
COc1ccc(/C=C/C(=O)c2c(O)cc(OC)cc2OC)cc1
COc1ccc(NC(=O)c2cnc(SC)nc2)cc1
CCN(CC)Cc1cc(Nc2c3ccccc3nc3c4ccccc4n(C)c23)cc(CN(CC)CC)c1O
CCOC(=O)c1[nH]c(C)c(C(=O)Nc2cc(Cl)ccc2C)c1C
CCOC(=O)c1c(C)[nH]c(-c2csc(N)n2)c1C
CCOC(=O)c1[nH]c(COC(=O)CCOc2ccccc2OC)c(C(=O)OCC)c1C
CCN(CC)c1ccc(C(=O)n2cnc3ccccc32)cc1
CC(=O)N1c2ccccc2C(=O)C1N(C)c1ccc(C)cc1 (stereo not given)
COCCNc1nc(-c2ccccc2CO)c2sc(-c3ccccc3)cc2n1
CCOC(=O)c1ccc(-n2cccc2/C=C2\NC(=O)NC2=O)cc1
O=C(N/N=C\c1cccnc1)c1cc(-c2ccccc2)nc2c(Cl)cccc12
O=C(/C=C/c1ccc([N+](=O)[O-])s1)N1CCCCC1
CCN(c1ccccc1)S(=O)(=O)c1ccc(C(=O)NC2CCN(Cc3ccccc3)CC2)cc1
Cc1nnc2n(c1=O)N=C(c1ccc(Cl)cc1)CS2
O=C(CN1C2=NCCCN2c2ccccc21)c1ccc([N+](=O)[O-])cc1
CC(C)(C)S(=O)N1Cc2cc(C(=O)NCC(F)(F)F)nc(-c3cccc(-c4cccc(F)c4)c3)c2[C@@H]1CCO (stereo not given in full)
Cc1cnc(C(=O)OCC(=O)NC2CCCCCCC2)cn1
Cc1ccc(-c2nn(-c3ccccc3)cc2NC(=O)CCl)cc1
COc1ccccc1NC(=O)Cn1nnc(-c2ccccc2NC(=O)c2ccco2)n1
CCc1cccc(NC(=O)CN2C(=O)NC3(CCCCCCC3)C2=O)c1
O=C(CN1C(=O)NC2(CCCCC2)C1=O)Nc1ccc2c(c1)CCC2
Cc1ccc(C)c(N2CCN(S(=O)(=O)c3ccc(-c4ccc(=O)[nH]n4)o3)CC2)c1
Cn1cnc([N+](=O)[O-])c1Oc1ccc2ccccc2c1
CCn1c(=O)cc(C(=O)OC)sc1=Nc1ccc(F)c(F)c1
O=C1c2cccc3c([N+](=O)[O-])ccc(c23)C(=O)N1CC1CCCO1 (stereo not given)
O=c1cc(-c2ccccc2)[nH]n1-c1nc2ccccc2[nH]1
Nc1cc2c(cc1Br)-c1c(C(=O)O)cccc1C2O (stereo not given)
O=C(COc1ccc(/C=N/NC(=O)c2cc3ccccc3o2)cc1Br)Nc1ccccc1
CO/N=C/c1ccc(OC)c(Oc2nc(OC)cc(OC)n2)c1
CCCCCC[n+]1ccccc1/C=C/c1ccc(N(C)C)cc1
CCC1=Nc2cc(C(=O)NCc3ccco3)ccc2Sc2ccc(Cl)cc21
Cc1nnc2ccc(-c3ccc(NC(=O)c4ccco4)cc3)nn12
O=C(COc1ccc(/C=N/NC(=O)c2cc3ccccc3o2)cc1Cl)Nc1ccccc1
CC(=O)c1ccc(Nc2c3c(nc4ccccc24)CCCC3)cc1
COc1cc(Nc2c3ccccc3nc3ccccc23)cc(OC)c1OC
CCn1cc2nc(SCC(=O)Nc3ccc(OC)cc3OC)n(Cc3ccc(OC)cc3)c(=O)c2n1
COc1ccc(NC(=O)CSc2nc3ccsc3c(=O)n2Cc2ccccn2)c(OC)c1
COC(=O)c1cccc(Nc2c3c(nc4ccccc24)CCC3)c1
